Measured values reported in PubChem BioAssay (EPA / NIEHS).
Several values for one entry are separate records, joined by “and”; a condition that tells them apart may be missing. Equal values may be shown once. Results filed as inconclusive are left out. More than one record can exist for a structure, and the calls need not agree. Activity calls are given as the source filed them. The calls were made as follows: active = hit-call score of the fitted dose curve at least 0.9, where 1 is the maximum; inconclusive = response in the unintended direction; inactive = score below 0.9.

read-out: Cytochrome P450 3A4 (Homo sapiens) (UniProt P08684); test: CLD_CYP3A4_24hr: CellzDirect (CLD) Gene Expression Assay for xenobiotic metabolism (CYP3A4) at 24 hours (AID 2283689)
Protocol: CLD_24hr is a cell-based, multiplexed-readout assay that uses hepatocyte, a human liver primary cell, with measurements taken at 24 hours after chemical dosing in a 96-well plate.CLD_CYP3A4_24hr is one of 16 assay component(s) measured or calculated from the CLD_24hr assay. It is designed to make measurements of mRNA induction, a form of inducible reporter, as detected with chemiluminescence signals by Quantitative Nuclease Protection Assay (qNPA) technology.Data from the assay component CLD_CYP3A4_24hr was analyzed at the endpoint, CLD_CYP3A4_24hr, in the positive analysis fitting direction relative to DMSO as the negative control and baseline of activity. Using a type of inducible reporter, gain-of-signal activity can be used to understand changes in the reporter gene as they relate to the gene CYP3A4. Furthermore, this assay endpoint can be referred to as a primary readout. To generalize the intended target to other relatable targets, this assay endpoint is annotated to the cyp intended target family, where subfamily is xenobiotic metabolism.
Human hepatocyte cultures were treated daily for two consecutive days with fresh dosing solutions containing appropriate concentrations of the 320 ToxCast chemicals (chemical identities were blinded to CellzDirect and other ToxCast collaborators), vehicle control (0.2% DMSO), and positive control inducers as summarized in Table 1. Due to the large number of treatment groups and chemicals examined, the ToxCast chemicals were divided into two groups (spanning two independent cultures of hepatocytes from separate donor preparations (Hu778: ToxCast plates 1 and 2; Hu776: ToxCast plates 3 and 4). Each preparation of human hepatocyte cultures was treated with respective vehicle control, medium only control, set of six positive controls/reference chemicals for the five hepatic receptor pathways, and a subset of eight of the ToxCast chemicals (indoxacarb, pyrithiobac-sodium, norflurazon, cyhalofop-butyl, methomyl, thiram, acetochlor, and propiconazole). These replicate data, coupled with internal replicates designed within the blinded ToxCast chemical library, provided additional data to evaluate interindividual differences between hepatocyte preparations and their potential impact on chemical profiles.Cell morphology and integrity were evaluated using phase-contrast microscopy as an indicator of hepatocyte cell health (Tyson & Green, 1987). Cultures for each treatment group (i.e., media, vehicle [0.2% DMSO], positive control inducers [multiple concentrations], and the ToxCast chemicals [multiple concentrations]) were observed and cell morphology was assessed relative to vehicle control cultures at each harvest time point (0, 6, 24, or 48 h). […] Images were evaluated at the conclusion of the study to assess changes in cell integrity and account for the effects of chemical exposure on uncharacteristic changes in concentration-dependent gene expression profiles. The results from these determinations of apparent cytotoxicity were annotated (yes/no) alongside the corresponding qNPA data for reference.At the conclusion of each treatment period, hepatocyte cultures (96-well) were washed with 1 volume of HBSS, lysed by addition of 25 ul ArrayPlate lysis buffer (HTG, Tucson, AZ), and 70 ul/well of Denaturation Oil, denatured by incubation at 95C for 10 min, and frozen at approximately -70C until analysis by nuclease protection assay (qNPA) (Roberts et al., 2007). For qNPA analysis, cell lysates were thawed at 50C for approximately 30 min, qNPA probes were added, and samples were incubated at 95C for 10 min to begin the detection process by denaturing the target RNA, dissociating the duplexes and secondary structure hybridization. At the conclusion of the hybridization period, S1 nuclease reagent was added to each sample to digest all nonprotected nucleotides at 50C for 60-90 min. […]

Cytochrome P450 3A4 (Homo sapiens), sequence (P08684 whole entry, looked up): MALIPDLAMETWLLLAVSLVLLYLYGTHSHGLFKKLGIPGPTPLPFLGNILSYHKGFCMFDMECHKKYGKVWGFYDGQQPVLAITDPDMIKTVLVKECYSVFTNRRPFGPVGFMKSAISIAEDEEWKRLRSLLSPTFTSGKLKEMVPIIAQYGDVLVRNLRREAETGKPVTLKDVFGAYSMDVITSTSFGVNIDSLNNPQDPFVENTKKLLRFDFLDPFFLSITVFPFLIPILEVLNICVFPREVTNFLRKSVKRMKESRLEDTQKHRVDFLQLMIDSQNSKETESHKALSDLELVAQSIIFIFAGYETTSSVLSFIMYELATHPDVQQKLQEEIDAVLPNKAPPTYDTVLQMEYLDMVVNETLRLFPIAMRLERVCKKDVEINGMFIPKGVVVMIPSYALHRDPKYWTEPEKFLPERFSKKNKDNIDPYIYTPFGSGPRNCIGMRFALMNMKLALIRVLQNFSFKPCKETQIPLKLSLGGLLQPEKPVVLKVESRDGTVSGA

| SMILES | AC50 | outcome |
| --- | --- | --- |
| COC(=O)C(C)Oc1ccc(Oc2ccc(Cl)cc2Cl)cc1 (stereo not given) | 5.43 µM (active) | inactive |
| CCNc1nc(Cl)nc(NC(C)C)n1 | 20 µM (active) | – |
| COP(=S)(OC)Oc1nc(Cl)c(Cl)cc1Cl | 3.97 µM (active) | – |
| CC1COC(Cn2cncn2)(c2ccc(Oc3ccc(Cl)cc3)cc2Cl)O1 (stereo not given) | 1.9 µM (active) | – |
| CCOC(=O)C(Cl)Cc1cc(-n2nc(C)n(C(F)F)c2=O)c(F)cc1Cl (stereo not given) | 20 µM (active) | – |
| OC(c1ccc(Cl)cc1)(c1cncnc1)c1ccccc1Cl (stereo not given) | 0.542 µM (active) | – |
| COc1nc(NC(C)C)nc(NC(C)C)n1 | 1.9 µM (active) | – |
| CCOC(=O)CC(SP(=S)(OC)OC)C(=O)OCC (stereo not given) | – | inactive |
| Oc1ccccc1-c1ccccc1 | – | inactive |
| O=C(O)c1nc(Cl)ccc1Cl | – | inactive |
| CC(C)C1(C)N=C(c2nc3ccccc3cc2C(=O)O)NC1=O (stereo not given) | – | inactive |
| CCCC1COC(Cn2cncn2)(c2ccc(Cl)cc2Cl)O1 (stereo not given) | 1.59 µM (active) | – |
| CON(C)C(=O)Nc1ccc(Cl)c(Cl)c1 | – | inactive |
| CCCCNC(=O)OCC#CI | – | inactive |
| CC1=C(C(=O)Nc2ccccc2)SCCO1 | 6.76 µM (active) | – |
| COC(=O)c1ccccc1C(=O)OC | – | inactive |
| O=C(O)COc1nc(Cl)c(Cl)cc1Cl | – | inactive |
| CC(C)(C)c1ccc(CSc2cnn(C(C)(C)C)c(=O)c2Cl)cc1 | 39.3 µM (active) | – |
| COC(=O)N(OC)c1ccccc1COc1ccn(-c2ccc(Cl)cc2)n1 | 3.73 µM (active) | – |

| SMILES | AC50 | outcome |
| --- | --- | --- |
| COc1nc(C)nc(NC(=O)NS(=O)(=O)c2ccccc2CCC(F)(F)F)n1 | 36.7 µM (active) and 5.29 µM (active) | inactive |
| C#CCOS(=O)OC1CCCCC1Oc1ccc(C(C)(C)C)cc1 (stereo not given) | 1.89 µM (active) | – |
| C=CC1(C)OC(=O)N(c2cc(Cl)cc(Cl)c2)C1=O (stereo not given) | – | inactive |
| CC(C)Oc1cc(-n2nc(C(C)(C)C)oc2=O)c(Cl)cc1Cl | 1.9 µM (active) | – |
| Cc1ccc(-c2c(Cl)nc(C#N)n2S(=O)(=O)N(C)C)cc1 | – | inactive |
| CCON=C(CC)C1=C(O)CC(c2c(C)cc(C)cc2C)CC1=O (stereo not given) | – | inactive |
| Cc1cc(Cl)ccc1OCC(=O)O | – | inactive |
| COc1nc(C)nc(NC(=O)NS(=O)(=O)c2ccccc2Cl)n1 | – | inactive |
| N#CC(CCc1ccc(Cl)cc1)(Cn1cncn1)c1ccccc1 (stereo not given) | 1.9 µM (active) | – |
| CN(C)C(=S)SSC(=S)N(C)C | – | inactive |
| CNC(=O)ON=CC(C)(C)SC | – | inactive |
| CCc1nn(C)c(C(=O)NCc2ccc(C(C)(C)C)cc2)c1Cl | 20 µM (active) | – |
| CCCN(CCC)c1c([N+](=O)[O-])cc(S(N)(=O)=O)cc1[N+](=O)[O-] | 11.1 µM (active) | – |
| CCOP(=S)(OCC)SCn1c(=O)oc2cc(Cl)ccc21 | – | inactive |
| O=C(Nc1ccccc1)Nc1ccnc(Cl)c1 | – | inactive |
| Cc1c(F)c(F)c(COC(=O)C2C(/C=C(\Cl)C(F)(F)F)C2(C)C)c(F)c1F (stereo not given) | 5.74 µM (active) | – |
| CCCCNC(=O)n1c(NC(=O)OC)nc2ccccc21 | – | inactive |
| COc1cnc(OC)n2nc(NS(=O)(=O)c3c(OCC(F)F)cccc3C(F)(F)F)nc12 | 2.42 µM (active) | – |
| N#Cc1nn(-c2c(Cl)cc(C(F)(F)F)cc2Cl)c(N)c1S(=O)C(F)(F)F (stereo not given) | 1.89 µM (active) | – |
